Assay results from ChEMBL document CHEMBL3988442, “University of Dundee, Small-Polar-MMV Screening Library” (2021).
Out of some 48,000 compounds screened, about 13,000 (27%) showed an effect of 50% or more. Some of the results follow.

test system: Wolbachia pipientis; experiment: Anti-Wolbachia Cell-Based Screen; assay type: functional; set-up: scale not given: in the data most compounds retested in dose-response had high values; conditions: 5 µM

SMILES	Percent Effect [%]
CN(Cc1cc(F)ccc1F)CC(C)(CO)CO	17.08
CC(C)n1nc(CN(C)C)c2c1CN(CC1CC1)CC2.O=C(O)C(F)(F)F.O=C(O)C(F)(F)F	-1.133
Cc1cn(-c2ccccc2)nc1NS(=O)(=O)c1cccc(C(=O)O)c1	12.37
CCCN1CCCn2nc(CNS(=O)(=O)c3ccc(C)cc3)cc2C1	-4.266
COCc1cccc(C(=O)N2CCCN(C(=O)OCC(C)C)CC2)c1	8.994
CC(=O)N(Cc1ncc(C)o1)C1CCN(CCNC2CCCCC2)C1 (stereo not given)	-4.891
CCc1nnc(CNCC2CCCN2c2cccnn2)o1 (stereo not given)	6.974
CC(=O)N1[C@H](Cn2cncn2)C[C@@H]2CN(CC3CC3)CC[C@@H]21.O=C(O)C(F)(F)F	-0.2509
OC[C@H]1CN(Cc2c(Cl)cccc2Cl)C[C@H]1CN1CCCCC1	2.429
O=C(CCCc1ccccc1)N1CCC(Nc2cccnn2)CC1	109.6
CN(CCC#N)C(=O)Cc1csc(-c2ncccn2)n1	2.424
CCCn1[nH]cc/c1=N\C(=O)CN1CCc2c(nc(C3CC3)n2C)C1	122.4
CC(C)OC(=O)N1CCCC2(CCC(=O)N(CCc3c[nH]cn3)C2)C1 (stereo not given)	2.776
COCC1c2c(cnn2CC2CC2)CCN1Cc1ccsc1.O=C(O)C(F)(F)F.O=C(O)C(F)(F)F (stereo not given)	107.6
CCCn1ccnc1-c1nccn1CCN(C)C	-8.104
COc1ccc(C(=O)N2CCCC(C)C2)cc1F (stereo not given)	8.733
CCOc1ccc2nc(CN3CCC(CN)C3)ccc2c1 (stereo not given)	6.34
COc1ccc(C(C)NCCc2ccc(NC(C)=O)cc2)c(OC)c1 (stereo not given)	110.9
CCn1cnnc1C1CCN(C(=O)c2c(C)oc(C)c2C)CC1	107.2
CCn1nc2c(cc1=O)CN(CCOc1ccc(C#N)cc1)CC2	2.029
Cc1cccc(CC(=O)N2CCCCC2CN)c1.Cl (stereo not given)	-0.4794
CCOCc1ccc(CNc2nc(OC)ncc2Cl)cc1	-6.174
CCCN(C(=O)c1ocnc1C)C1CCCN(Cc2ccccc2)C1 (stereo not given)	-1.253
CC(C)(C)OC(=O)N1CCC[C@H](NCC2CCOCC2)C1	-10.59
c1ccc(Cn2cccn2)c(CN2CCC3(CCCNC3)C2)c1 (stereo not given)	-20.95

SMILES	Percent Effect [%]
Cc1ccc2[nH]c(=O)cc(C(=O)NCCCn3nccc3C3CC3)c2c1	-8.543
CC(C)(C)c1nc(CN2CCCC(Cn3cncn3)C2)cs1 (stereo not given)	5.475
O=C(NCCNc1ccc(Br)cn1)c1ccc(O)cc1	-11.29
CC(=O)N1CCCN(C(=O)NCc2ccc(-c3ccn[nH]3)cc2)CC1	101.6
Cc1ccc(CN(CCCN(C)C)Cc2cnc(N(C)C)nc2)o1.O=C(O)CC(O)(CC(=O)O)C(=O)O	115.6
CC(C)C(O)C(C)(C)CNC(=O)NCc1ccc(-n2cncn2)cc1 (stereo not given)	-5.14
CCCn1ncc(C(=O)N2CCN([C@H]3CCCC[C@@H]3O)CC2)c1C	2.84
Cc1ccc(CN2CCC3(CCC3NC(=O)c3ccn(C)c3)CC2)s1.O=C(O)C(F)(F)F (stereo not given)	90.78
CCC(C(=O)NCc1ccncc1)N(c1ccc(OC)cc1)S(C)(=O)=O (stereo not given)	-7.147
O=C(C1CCOCC1)N1CC[C@H](O)[C@@H]1Cc1cccnc1	108.8
COCCN(CCOC)c1ncccc1Cl	3.894
Cc1ccc(C(=O)N2CCC3(CC2)CN(CCN(C)C)C(=O)O3)c(F)c1	62.77
CN(Cc1nc2c(cnn2C)c(=O)[nH]1)Cc1ccco1	90.92
CC(C)(C)n1ncc2c(=O)[nH]c(N3CCN(CC(F)F)CC3)nc21	4.311
N#Cc1cccc(S(=O)(=O)N2CCCCC2CCN2CCCC2)c1 (stereo not given)	93.73
CC1=C(c2ccc(F)cc2)S(=O)(=O)N=C1N1CCc2ccccc21	117.2
COc1ncccc1C(=O)N1CCCC1c1nc(-c2ccccc2)no1 (stereo not given)	-0.6104
CN(C)Cc1nnc(C(=O)N(C)Cc2ccc(C(F)(F)F)cc2)o1	-9.605
CC(C)c1ncc2c(n1)CN(Cc1cccc(C#N)c1)CC2	-1.681
Cc1ccc(NC2CCN(C(=O)CN(C)C3CC3)CC2)nn1	-0.8726
CC(=O)N(Cc1noc(C2CC2)n1)C1CCN(Cc2ccccc2)C1 (stereo not given)	96.7
CN(C)c1nccc(N(C)Cc2ncnn2C)n1	4.507
Cc1ccc(N2CCC3(CC2)CNC(=O)CO3)nn1.O=C(O)C(F)(F)F	10.91
CC(C)Oc1ncc(C(=O)N2CCC(CC(N)=O)CC2)cc1Cl	-16.32
O=C(c1cc(Cl)c[nH]c1=O)N1C[C@@H]2CC[C@H](C1)N(Cc1ccccc1)C2	80.73

SMILES	Percent Effect [%]
O=C(CCc1nc2cccnc2[nH]1)NCc1ccc2c(c1)OCO2	27.54
COCCN(Cc1cccc(O)c1)Cc1ccccc1F	0.04507
CCc1cnc(N2C[C@@H]3[C@@H](C(=O)NCC(C)C)CCS(=O)(=O)[C@@H]3C2)nc1	-5.453
CC(=O)N1CCOCC(Cc2ccc3c(ccn3C(C)=O)c2)C1 (stereo not given)	130
CC(C)=CCN1CCOC(Cn2cccn2)C1 (stereo not given)	136
COc1ccc(Nc2cc(C)nc(C)n2)cc1N1CCCC1=O	-4.769
CC(C)(C)C(=O)N1CCC(c2noc(C3CCC(=O)N3)n2)CC1 (stereo not given)	136.3
CC1(C)CNC(=O)CN(C(=O)Cc2ccccc2)C1	98.91
CC(=O)Nc1ccc(CNCc2cccnc2N(C)C)cc1	96.06
O=S1(=O)CCC(n2cc(CNCC3(c4ccccc4)CC3)cn2)C1 (stereo not given)	4.552
CCN(CC)c1ccc(NC(=O)NCC2(C(N)=O)CCOCC2)cn1	-0.5907
CC(NC(=O)Nc1ccccc1CN1CCOCC1)c1nccs1 (stereo not given)	15.83
COc1ccc(-c2nc(CN3CC(n4nc(C)cc4C)C3)no2)cc1	-0.6245
FC(F)(F)CCc1ccnc(N2CCN(CCc3ccncc3)CC2)n1	-22.6
CN(C)c1cccc(C2CCCN2c2nc3c(cnn3C)c(=O)[nH]2)c1 (stereo not given)	1.208
O=C(CC1CCCC1)N1C[C@H](Oc2cccnc2)[C@H]2OCCC[C@H]21.O=C(O)C(F)(F)F	105.6
COCCOCC(=O)NCCCOC1CCCc2ccccc21 (stereo not given)	-58.49
O=C(NC1CC1)[C@H]1C[C@H]2OCC[C@H]2N(Cc2cccc3ccccc23)C1.O=C(O)C(F)(F)F	-4.229
Cc1n[nH]c(SCC(=O)N2C[C@H]3CC[C@@H]2CN(c2ncccn2)C3)n1	-6.945
CC(CNC(=O)NCc1ccco1)CC1(C)OCCO1 (stereo not given)	3.835
CC(C)=CCN1CCN(S(=O)(=O)c2cn(C)cn2)[C@H]2CS(=O)(=O)C[C@H]21	-6.169
Cc1ccc([C@]2(O)CC[C@H]3CN(Cc4ccc(Cl)cc4Cl)C[C@H]32)nc1	121.2
Cc1ccccc1CNC(=O)CNc1ccc(OC2CCOC2)cc1 (stereo not given)	97.09
CNC(=O)[C@@H]1COC[C@H]2CN(C(=O)c3cccc(OC)c3)C[C@H]21	4.207
CS(=O)(=O)c1ccc(CNC(=O)NCC2CCOC2)cc1 (stereo not given)	-15.52

SMILES	Percent Effect [%]
O=C(C1CCCC1)N1CCC(C(O)c2ccc(F)cc2)CC1 (stereo not given)	-1.378
CSCC(=O)N[C@H]1CN(Cc2c(C)noc2C)C[C@@H]1C(C)C	-1.777
CC(C)C(=O)N1CC[C@@H]2CN(Cc3ccncc3)S(=O)(=O)[C@@H]2CC1	-1.309
COc1nc2ccccc2cc1CN1CCCC(CNC(C)=O)C1 (stereo not given)	6.31
O=C(C1CCC1)N1CCOc2cccc(F)c21	-0.5451
O=C(NCc1ccoc1)c1ccc(C2CCCN2CC2CCOCC2)s1 (stereo not given)	-3.898
CCCN1CCN(C(=O)c2cccnc2-n2cncn2)CC1	5.341
Cc1ccc2c(c1)C1(CCNCC1)CC2OCC1CC1 (stereo not given)	7.08
CS(=O)(=O)CCNC(=O)C1(c2cccc(Cl)c2)CCCCC1	4.174
CS(=O)(=O)N1C[C@H](C(=O)Nc2cnccn2)C[C@H]2OCC[C@H]21	-3.249
CCN1C(=O)C2(CCOCC2)c2cc(NC(=O)c3cc(C)n[nH]3)ccc21	-4.188
Cc1c(C(=O)N2CCCC(n3nnc4cc(F)ccc43)C2)cnn1C (stereo not given)	103.4
Cc1nnc(SCCC(=O)N(C)Cc2c(F)cccc2Cl)[nH]1	13.01
O=C(NCC(O)c1ccccc1Cl)c1cccc(-n2cnnn2)c1 (stereo not given)	-6.148
Cc1nc(-c2cc(C(=O)N3CCCN(C)CC3)c3ccccn23)cn1C.O=C(O)C(F)(F)F	-23.06
Cc1ccc(OC[C@@H]2CNC[C@H](C(=O)NCC3CCCO3)C2)cn1 (stereo not given in full)	2.624
NC(=O)c1cc(C2CCCN(C(=O)CCc3ccccn3)C2)n[nH]1 (stereo not given)	94.78
Cc1nnc(-c2cccc(C#N)c2)n1C1CCCN(C(C)C)C1=O (stereo not given)	109.2
O=C1CCC2(CCCN(C(=O)c3cscn3)C2)CN1CCc1c[nH]cn1 (stereo not given)	-10.65
O=C(COc1ccc(Cl)cc1)NCc1nncn1C1CC1	-10.37
CCN1CC2(CCN(C(=O)C(C)Oc3ccc(F)cc3Cl)CC2)CC1=O (stereo not given)	-0.3825
Cn1cc(C(=O)NCc2cn3c(n2)CN(Cc2ccccn2)CC3)cn1.O=C(O)C(F)(F)F.O=C(O)C(F)(F)F	1.361
NC(=O)NC(=O)CCn1ccc(-c2ccsc2)n1	-12.21
Cc1cccc(C(C)(C)CNC(=O)CN(C)c2cnccn2)c1	2.301
COC(=O)c1ccc(OC)c(OC23CCCN(CC2)C3)c1 (stereo not given)	94.41
